Screening data (PubChem BioAssay)
Cruzain noTriton: qHTS Assay for Promiscuous and Specific Inhibitors of Cruzain (without detergent); AID 1476, 2009; purified cruzain, Z-FR-AMC fluorescence, no detergent; hit rate 2.3% among 200,000; Potency, µM, most hits filed as inhibitors; also: nearly all actives have a fitted effect of over 40% in size
Target sequence (P25779 123-467 limits assumed): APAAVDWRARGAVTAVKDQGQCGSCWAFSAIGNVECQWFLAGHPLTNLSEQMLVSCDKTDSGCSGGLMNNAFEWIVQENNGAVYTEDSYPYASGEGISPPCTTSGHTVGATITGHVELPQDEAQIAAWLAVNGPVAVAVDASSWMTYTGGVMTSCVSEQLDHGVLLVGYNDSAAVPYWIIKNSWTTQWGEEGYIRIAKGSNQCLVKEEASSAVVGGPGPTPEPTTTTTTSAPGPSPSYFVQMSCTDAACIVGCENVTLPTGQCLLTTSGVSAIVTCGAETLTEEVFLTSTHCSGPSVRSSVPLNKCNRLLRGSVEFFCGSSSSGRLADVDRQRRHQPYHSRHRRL
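Purified cruzain at 1.5 nM, pre-incubated 15 min with compound at room temperature in 100 mM sodium acetate pH 5.5, 5 mM DTT, 0.00005% Triton X-100. Reaction started with 2 uM Z-FR-AMC; AMC fluorescence increase over 60 s gives rate.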
Cruzain inh Det: qHTS Assay for Promiscuous and Specific Inhibitors of Cruzain (with detergent); Cruzipain (Trypanosoma cruzi), P25779; purified cruzain, Z-FR-AMC fluorescence, 0.01% Triton; Potency, µM, actives largely listed as inhibitors; hit rate 0.43% among 200,000; AID 1478, 2009; also: nearly all actives have a fitted effect of over 40% in size
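15 min RT preincubation of 1.5 nM cruzain with compound, then 2 uM Z-FR-AMC added; kinetic AMC fluorescence, 60 s delta. Triton X-100 0.01%, pH 5.5.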
Each line names hits and unclear results; the compound was inactive in the other large screens. The list is not random: actives were taken first. Their share in the collection is about 2.6%. Calls follow the shape of the dose curve; as a rule, active = well fitted curve in the direction sought with a large enough effect; inconclusive = small, poorly fitted or top-dose-only effect, or another doubt; inactive = no such curve, though single readings can be large; an effect the other way counts as inactive or inconclusive.

O=C(c1ccco1)N1CCN(/C(=N/S(=O)(=O)c2cccs2)c2ccccc2Cl)CC1	none
Cc1cc(C)cc(NC(=O)CCn2cnc3ccccc3c2=O)c1	none
CCCCC(CC)CNCC(CC)CCCC (stereo unspecified)	none
Cc1sc2nc(C3CC3)nc(N3CCN(S(=O)(=O)c4ccc(F)cc4)CC3)c2c1C	Cruzain noTriton 15.8µM
CC(Oc1ccccc1)C(=O)Nc1ccc(OCc2cc(=O)n3ccsc3n2)cc1 (stereo unspecified)	none
CCOC(=O)CSc1nc2ccccc2c(=O)n1Cc1ccco1	none
Cc1ccc(NC(=O)CS(=O)(=O)c2nc(-c3ccc(C)cc3)cn2-c2ccc(C)cc2)cc1	Cruzain noTriton 13µM
CC(/C=N/Nc1nnc2c(n1)[nH]c1ccccc12)=C\c1ccco1	Cruzain noTriton 10µM
CCc1nnc(NC(=O)c2ccc(-c3cccc(C(F)(F)F)c3)o2)s1	Cruzain noTriton 13µM
O=C(NCCc1nc2ccccc2[nH]1)c1ccc(Cl)c([N+](=O)[O-])c1	Cruzain noTriton 2µM, Cruzain inh Det 1.3µM
CSCC[C@H](NC(=O)c1ccc(Cl)c([N+](=O)[O-])c1)c1nc2ccccc2[nH]1	Cruzain inh Det 14µM
COc1ccc(/C=C/c2nc(-c3ccccc3O)n[nH]2)cc1	Cruzain noTriton 12.6µM
CN1Cc2c(N3CCOCC3)nc(SCc3ccccc3)c(C#N)c2CC1(C)C	none
O=C(Nc1nnc(CCc2ccccc2)s1)c1cccs1	Cruzain noTriton inconclusive
O=C1CC(c2ccccc2)Sc2ccccc2N1Cc1ccc(F)cc1 (stereo unspecified)	none
CCN(C(=O)CSc1nc2cc(C(=O)OC)ccc2c(=O)n1Cc1ccco1)c1cccc(C)c1	none
O=C(Nc1ccc2nc(SCC(=O)N3CCCc4ccccc43)sc2c1)c1cccc(Cl)c1	Cruzain noTriton 6.31µM
Nc1ccc(N2CCN(c3cccc(Cl)c3)CC2)cc1	Cruzain noTriton 15.8µM
COc1ccc(Br)cc1CNC(=O)C1CCN(c2nnc(-n3cccc3CNc3ccc(C)cc3)s2)CC1	Cruzain noTriton 32µM
O=c1c2ccccc2[nH]c(=S)n1CCc1ccccc1	Cruzain noTriton inconclusive
O=C(Cc1ccccc1)NCC(=O)OCC(=O)c1cccc([N+](=O)[O-])c1	none
C=CCOc1ccc(/C=N/O)cc1Cl	none
Cc1ccc2nc(-c3ccncc3)c(Nc3ccc(C(C)C)cc3)n2c1	none
Cc1cccc(NC(=O)CS(=O)(=O)c2nc(-c3ccccc3)cn2-c2cccc(Cl)c2)c1C	Cruzain noTriton 10µM
CC(=O)c1c(C)[nH]c(C(=O)OCC(=O)Nc2cc(S(=O)(=O)N3CCCC3)ccc2Cl)c1C	none
O=C(Oc1ccccc1)N1CCC[C@@]2(CCN(c3ccccc3)C2)C1	none
CCOC(=O)C1CSC(Cc2ccc(OCc3ccc([N+](=O)[O-])cc3)cc2)N1 (stereo unspecified)	none
Cc1nn(-c2ccccc2)c(N2CCCC2)c1/C=N/NC(=O)c1cc(-c2ccccn2)nc2ccccc12	none
O=c1c(-c2cc(F)cc(F)c2)nc2cncnc2n1Cc1ccccc1Cl	Cruzain noTriton 25µM
COc1ccc(-c2nn(-c3ccccc3)cc2/C=C/C(=O)OCC(=O)Nc2cccc(C#N)c2)cc1	Cruzain noTriton 31.6µM
CSc1ccc(Cl)c(C(=O)NCc2ccco2)c1	Cruzain noTriton 20µM, Cruzain inh Det inconclusive
O=C(Nc1cccc(C(F)(F)F)c1)N1CC2CCCN2c2ccccc21 (stereo unspecified)	Cruzain noTriton inconclusive
N#CC1(c2ccc(NC(=O)c3ccccc3F)cc2)CCCC1	none
COc1cc(NC(=O)N2CCC3(CC2)Nc2cc(F)ccc2-n2cccc23)cc(OC)c1OC	Cruzain noTriton inconclusive
CCC1CCCCN1C(=O)Cn1c(=O)n(-c2ccc(Cl)c(Cl)c2)c(=O)c2c(C)c(C(=O)N(C)C)sc21 (stereo unspecified)	Cruzain noTriton inconclusive
CCN(CC)c1nn2c(=O)c(C(=O)NCCc3ccc(C)cc3)cnc2s1	none
C[C@@]1(C(NC(=O)c2cccs2)c2ccc(-c3ccccc3)cc2)C[C@H]1C1CCCCC1 (stereo partly specified)	Cruzain noTriton 4µM
COc1ccc(/C=C/C2=C[C@]3(C)C[C@]2(C)[C@H](c2ccc(OC)cc2)CC3=O)cc1	none
c1ccc2[nH]c(CSc3nc4ccccc4o3)nc2c1	Cruzain noTriton 13µM
O=C(c1cccn1-c1nnc(N2CCCC2)s1)N1CCN(c2ccccc2)CC1	none
O=C(C1=C[C@@H]2[C@H]3C(=O)N(c4cccc(Cl)c4)C(=O)[C@H]3[C@@H](C(=O)c3ccc(Cl)cc3)N2C=C1)c1ccccc1	Cruzain noTriton 15.8µM
CCC1CSC(Nc2ccc(C(=O)/C=C/c3ccc(Br)cc3)cc2)=N1 (stereo unspecified)	Cruzain noTriton 25µM
CCOCCCn1c(=N)c(C(=O)NCC2CCCO2)cc2c(=O)n3cc(C)ccc3nc21 (stereo unspecified)	Cruzain noTriton inconclusive
CC1(C)Cn2c(nnc2-c2ccccc2)S1	none
C[C@@]12CCC(=O)C=C1CC[C@H]1C2[C@@H](O)C[C@]2(C)[C@@H]1CC[C@@]2(O)C(=O)CO (stereo partly specified)	none
Nc1ncnc2c1c(I)cn2C1OC(CO)C(O)C1O (stereo unspecified)	none
Cc1cccc2c1[nH]c1nc(N/N=C\c3ccco3)nnc12	none
Cc1ccc(-c2cn(-c3cccc(Cl)c3)c(S(=O)(=O)CC(=O)Nc3ccccc3F)n2)cc1	Cruzain noTriton 16µM
O=C1OCCN1C(=O)[C@H]1[C@H](c2ccc(Cl)cc2)C(c2cccc(Cl)c2)=NN1c1ccccc1	Cruzain noTriton 18µM
CS(=O)(=O)Nc1cccc(-c2nc(N3CCOCC3)c3ccccc3n2)c1	none
O=C(Cc1ccc(Cl)cc1)Nc1ccc2oc(-c3ccncc3)nc2c1	none
Cc1ccc(CSCCNC(=O)C2CCN(S(=O)(=O)Cc3ccccc3)CC2)cc1	none
CN1CCN(C2=C(Cl)C(=O)N(c3ccc(Cl)cc3)C2=O)CC1	Cruzain noTriton 25.1µM, Cruzain inh Det inconclusive
O=[N+]([O-])c1ccc(CSCc2ccc(Cl)cc2)cc1	none
O=C(COc1ccc(Br)cc1)Nc1cc(S(=O)(=O)N2CCCCC2)ccc1N1CCCCC1	Cruzain noTriton inconclusive
COC(=O)[C@H]1C(=O)[C@H](C(=O)OC)[C@@H]2CC[C@H]1N2C	none
CC(C)CC(=O)Nc1nnc(SCc2cc(=O)n3ccccc3n2)s1	none
COc1ccc(CNC(=O)Cn2c(=O)nc(-c3ccccc3F)c3cc(Cl)ccc32)cc1	none
C/C(=N\[N+](C)(C)C)c1ccc(C)c(C)c1	none
CC(=O)OCC(=O)[C@@]1(O)CCC2C3CC[C@H]4CC(O)CC[C@@]4(C)C3C(=O)C[C@]21C (stereo partly specified)	none
Cc1cc(C)c2c(CC(=O)Nc3ccc(S(=O)(=O)N4CCCCC4)cc3)coc2c1	Cruzain noTriton inconclusive
NCCn1c(=O)c(CCc2ccccc2)nc2cncnc21	none
Cc1cccc(-n2ccnc2SCC(=O)Nc2nnc(C)s2)c1	none
OCCCc1nc2ccccc2n1CCCCOc1ccccc1	none
